Screen size: about 5,500 compounds; about 2,000 (36%) were called active. Another 18% or so got no clear call; they are omitted. No stated cut-off is given here; in the data, active means normalized growth mostly below about 0.91 (no sharp cut-off); inconclusive means no clear call, values can overlap the other calls; inactive means mostly above about 0.92. The list shows a part of the results.
Experiment: chemical genetic growth profiling, strain panel (AID 1159580);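 further: tested at 20 µM; growth read once vehicle control cultures reached saturation at 30 °C; 1 = growth at the plate median or of vehicle wells; lower values mean less growth of the strain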
Conditions: growth OD

Measured: normalized growth

C/C=C(/C(=C/C)c1ccc(O)cc1)c1ccc(O)cc1
inactive: S. cerevisiae deletion strains, locus YKL068W, active compounds read low 0.961 | S. cerevisiae deletion strains, locus YKL160W, strain elf1, active compounds read low 0.947 | S. cerevisiae deletion strains, locus YKL190W, strain CNB1, active compounds read low 0.976 | S. cerevisiae deletion strains, locus YKR026C, strain gcn3, active compounds read low 0.986 | S. cerevisiae deletion strains, locus YKR091W, strain srl3, active compounds read low 0.995 | S. cerevisiae deletion strains, locus YLL001W, strain dnm1, active compounds read low 0.948 | S. cerevisiae deletion strains, locus YLL026W, active compounds read low 0.969 | S. cerevisiae deletion strains, locus YLL041C, strain sdh2, active compounds read low 0.965 | S. cerevisiae deletion strains, locus YLR027C, strain aat2, active compounds read low 0.959 | S. cerevisiae deletion strains, locus YLR102C, strain apc9, active compounds read low 0.991 | S. cerevisiae deletion strains, locus YLR113W, strain HOG1, active compounds read low 0.985 | S. cerevisiae deletion strains, locus YLR221C, strain rsa3, active compounds read low 0.982 | S. cerevisiae deletion strains, locus YLR258W, strain gsy2, active compounds read low 0.996 | S. cerevisiae deletion strains, locus YLR320W, strain mms22, active compounds read low 0.978 | S. cerevisiae deletion strains, locus YLR342W, strain FKS1, active compounds read low 0.943 | S. cerevisiae deletion strains, locus YLR357W, strain rsc2, active compounds read low 0.989 | S. cerevisiae deletion strains, locus YLR370C, strain arc18, active compounds read low 1 | S. cerevisiae deletion strains, locus YLR384C, strain iki3, active compounds read low 0.983 | S. cerevisiae deletion strains, locus YML124C, strain tub3, active compounds read low 0.971 | S. cerevisiae deletion strains, locus YMR058W, strain fet3, active compounds read low 0.932 | S. cerevisiae deletion strains, locus YMR078C, strain ctf18, active compounds read low 0.979 | S. cerevisiae deletion strains, locus YMR125W, strain sto1, active compounds read low 0.924 | S. cerevisiae deletion strains, locus YMR129W, active compounds read low 0.986 | S. cerevisiae deletion strains, locus YMR205C, strain PFK2, active compounds read low 0.958 | S. cerevisiae deletion strains, locus YMR231W, strain pep5, active compounds read low 0.975 | S. cerevisiae deletion strains, locus YNL183C, strain NPR1, active compounds read low 0.971 | S. cerevisiae deletion strains, locus YNL209W, strain ssb2, active compounds read low 1 | S. cerevisiae deletion strains, locus YNL248C, strain rpa49, active compounds read low 0.951 | S. cerevisiae deletion strains, locus YNL322C, strain KRE1 (second series), active compounds read low 0.985 | S. cerevisiae deletion strains, locus YNR049C, strain mso1, active compounds read low 0.99 | S. cerevisiae deletion strains, locus YOL012C, strain htz1 1.01 | S. cerevisiae deletion strains, locus YOR001W, strain rrp6, active compounds read low 0.967 | S. cerevisiae deletion strains, locus YOR070C, strain gyp1, active compounds read low 0.989 | S. cerevisiae deletion strains, locus YOR080W, strain dia2, active compounds read low 0.97 | S. cerevisiae deletion strains, locus YOR083W, strain WHI5, active compounds read low 0.929 | S. cerevisiae deletion strains, locus YOR106W, strain vam3, active compounds read low 0.914 | S. cerevisiae deletion strains, locus YOR136W, strain idh2, active compounds read low 0.938 | S. cerevisiae deletion strains, locus YOR231W, strain MKK1, active compounds read low 0.964 | S. cerevisiae deletion strains, locus YOR265W, strain rbl2, active compounds read low 0.976 | S. cerevisiae deletion strains, locus YOR270C, strain vph1, active compounds read low 0.911 | S. cerevisiae deletion strains, locus YOR290C, strain snf2, active compounds read low 0.971 | S. cerevisiae deletion strains, locus YOR316C, strain cot1, active compounds read low 0.993 | S. cerevisiae deletion strains, locus YPL051W, strain arl3, active compounds read low 0.956 | S. cerevisiae deletion strains, locus YPL078C, strain atp4, active compounds read low 0.901 | S. cerevisiae deletion strains, locus YPL106C, strain sse1, active compounds read low 0.975 | S. cerevisiae deletion strains, locus YPL240C, strain hsp82, active compounds read low 0.981 | S. cerevisiae deletion strains, locus YPL241C, strain CIN2, active compounds read low 0.988 | S. cerevisiae deletion strains, locus YPL256C, strain CLN2, active compounds read low 0.992 | S. cerevisiae deletion strains, locus YPR119W, strain clb2, active compounds read low 0.981 | S. cerevisiae deletion strains, locus YPR141C, strain kar3, active compounds read low 0.978
active: S. cerevisiae deletion strains, locus YKL009W, strain mrt4, active compounds read low 0.81 | S. cerevisiae deletion strains, locus YKL085W, strain MDH1 (second series), active compounds read low 0.764 | S. cerevisiae deletion strains, locus YKL085W, strain MDH1, active compounds read low 0.764 | S. cerevisiae deletion strains, locus YKR001C, strain vps1, active compounds read low 0.531 | S. cerevisiae deletion strains, locus YLR039C, strain RIC1, active compounds read low 0.368 | S. cerevisiae deletion strains, locus YLR058C, strain SHM2, active compounds read low 0.759 | S. cerevisiae deletion strains, locus YLR262C, strain YPT6 (second series), active compounds read low 0.659 | S. cerevisiae deletion strains, locus YLR262C, strain YPT6, active compounds read low 0.292 | S. cerevisiae deletion strains, locus YLR268W, strain sec22, active compounds read low 0.866 | S. cerevisiae deletion strains, locus YLR330W, strain CHS5, active compounds read low 0.724 | S. cerevisiae deletion strains, locus YLR342W, strain FKS1 (second series), active compounds read low 0.683 | S. cerevisiae deletion strains, locus YLR371W, strain rom2, active compounds read low 0.453 | S. cerevisiae deletion strains, locus YLR418C, strain cdc73, active compounds read low 0.542 | S. cerevisiae deletion strains, locus YML016C, strain PPZ1, active compounds read low 0.914 | S. cerevisiae deletion strains, locus YML032C, strain rad52, active compounds read low 0.691 | S. cerevisiae deletion strains, locus YML120C, strain ndi1, active compounds read low 0.909 | S. cerevisiae deletion strains, locus YMR223W, strain ubp8, active compounds read low 0.745 | S. cerevisiae deletion strains, locus YMR263W, strain SAP30, active compounds read low 0.851 | S. cerevisiae deletion strains, locus YMR307W, strain GAS1, active compounds read low 0.336 | S. cerevisiae deletion strains, locus YNL067W, strain RPL9B, active compounds read low 0.863 | S. cerevisiae deletion strains, locus YNL071W, strain lat1, active compounds read low 0.906 | S. cerevisiae deletion strains, locus YNL233W, strain BNI4, active compounds read low 0.76 | S. cerevisiae deletion strains, locus YNL250W, strain rad50, active compounds read low 0.871 | S. cerevisiae deletion strains, locus YNL271C, strain bni1, active compounds read low 0.899 | S. cerevisiae deletion strains, locus YNL298W, strain CLA4, active compounds read low 0.629 | S. cerevisiae deletion strains, locus YNL307C, strain MCK1, active compounds read low 0.707 | S. cerevisiae deletion strains, locus YNR052C, strain pop2, active compounds read low 0.383 | S. cerevisiae deletion strains, locus YOL006C, strain TOP1, active compounds read low 0.456 | S. cerevisiae deletion strains, locus YOL147C, strain pex11, active compounds read low 0.839 | S. cerevisiae deletion strains, locus YOR061W, strain CKA2, active compounds read low 0.879 | S. cerevisiae deletion strains, locus YOR069W, strain VPS5, active compounds read low 0.896 | S. cerevisiae deletion strains, locus YOR144C, strain elg1, active compounds read low 0.86 | S. cerevisiae deletion strains, locus YOR184W, strain ser1, active compounds read low 0.609 | S. cerevisiae deletion strains, locus YPR163C, strain tif3, active compounds read low 0.91 | S. cerevisiae deletion strains, locus YPR167C, strain met16, active compounds read low 0.854 | S. cerevisiae deletion strains, strain wtn01, active compounds read low 0.837 | S. cerevisiae strains, strain wild type, active compounds read low 0.877

— PubChem BioAssay AID1159580 (chemical genetic matrix, 2015)
